Measurements as given in PubChem BioAssay AID1259339 (Broad Institute, 2017).
The source made the active and inactive calls.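 Rule for the calls: active = fitted AC50 no higher than ten times the top tested dose (cut at about 90 µM in these data); inconclusive = flat curve with 30 to 70% signal loss, or bad fit; inactive = AC50 beyond ten times the top dose.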

Assay: TruHit bead signal quenchers or artefacts – biochemical, TruHit kit, artefact control, dose response (AID 1259339)
Conditions: TruHit alphaLISA kit signal interference counterscreen; series mostly up to 80 µM

| Structure (SMILES) | AC50 |
| --- | --- |
| O=C(NC1(C(F)(F)F)Oc2ccc(Cl)cc2O1)N1CCC2(CC1)OCCO2 (centres undefined) | > 160 µM (inactive) |
| O=C(NCCc1ccccc1)c1cc2cccnc2n(Cc2ccccc2)c1=O | inactive |
| Cc1ccc(S(=O)(=O)Cc2ccc(C(=O)N3CCC4(CC3)OCCO4)o2)cc1 | inactive |
| Nc1c(C(=O)NCc2ccco2)c2nc3ccccc3nc2n1CCN1CCOCC1 | 56.6 µM (active) |
